Most compounds without a hit are left out; they make up all but 2.6% or so of the library.
A549 tox-1: kills or reduces viability of A549 cells in Nrf2 counter-screen | Potency, µM (titrated, usually from 46 µM), most hits filed as inhibitors | AID 504648 | A549 ARE-Fluc cells, CellTiter-Fluor viability, 18-24 h | hit rate 0.16% among 390,000
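Cytotoxicity counterscreen: CellTiter-Fluor fluorescence was measured in A549 ARE_Fluc cells after 18-24 h of compound exposure in a concentration series. The subsequent BugLite luminescent read reports ARE-luciferase activity.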
CCT chaperon mod: modulators of cytosolic chaperonin (CCT/TRiC) activity; purified chaperonin ATPase assay, HTRF ADP detection, 30 min; activity change, % (concentration not given with the values), hits read low; hit rate 0.3% among 360,000; AID 651819; in the data active = activity change below about -30%
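ATPase activity: ADP formed was measured by HTRF Transcreener (665/615 nm ratio) after 30 min at 37 deg C with 10 uM ATP. Compounds screened at one 76 uM concentration against 40 or 20 nM TRiC in Tris pH 7.4/KCl/MgCl2/DTT buffer.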
Nrf2 ARE act: activators of Nrf2 (ARE) signaling; Potency, µM (top dose mostly 46.1 µM), most hits filed as activators; AREc32 ARE-luciferase reporter (MCF7-derived line), luminescence, 24 h; AID 624171; hit rate 0.31% among 410,000; also: nearly all actives have a fitted effect of over 65% in size
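For detection, Steady-Glo was added and plates sat 30 min at RT; before that, AREc32_Fluc cells grown overnight in OPTI-MEM/5% FBS had been treated with 23 nL compound for 24 hr at 37 deg C.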
Nrf2 block: inhibitors of Nrf2 signaling | A549 ARE-Fluc reporter, luciferase luminescence, 18-24 h | Potency, µM (series often up to 46 µM), hits mostly inhibitors | hit rate 2.1% among 360,000 | AID 504444; also: nearly all actives have a fitted effect of over 60% in size
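Nrf2 activity is the BugLite luminescence, read 15 min after reagent at room temperature, following CellTiter-Fluor cytotoxicity readout (30 min, 37C). Compound titrations were applied for 18-24 h to 5000 A549 ARE_Fluc cells/well in 5% FBS OPTI-MEM.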
TCR activator: T cell receptor activation. 330,000 tested, under 10 active. Potency, µM (titrated, usually from 9.22 µM), most hits filed as activators. primary human leukocytes, anti-CD3, IL-2 HTRF, 48 h
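Compounds are tested in HTS on primary human leukocytes co-incubated with a-CD3 beads for 48 hr. IL-2 output is measured by time-resolved FRET.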
AT treatment: potential ataxia-telangiectasia treatment | Potency, µM (top dose mostly 57.5 µM), hits mostly activators | F2112 A-T fibroblasts, KAP-1 phosphorylation AlphaLISA; neocarzinostatin DNA damage 30 min before lysis | AID 485349 | hit rate 0.19% among 320,000; also: nearly all actives have a fitted effect of over 45% in size
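hTERT-immortalized A-T patient fibroblasts (F2112), 500 cells/well in OPTI-MEM, 1% FBS, got compounds for 60 min, then NCS for 30 min at 37C. Lysates were then assayed for phospho-KAP-1 by AlphaLISA (anti-pKAP1 donor, anti-KAP1 acceptor beads), 6 hr at 25C.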
FLuc counter 3: firefly luciferase inhibition, Nrf2 hit validation; Potency, µM (series often up to 57.5 µM), most hits filed as inhibitors; shares compounds with Nrf2 block; hit rate 4% among 1,400; AID 720522; purified firefly luciferase, luminescence inhibition; also: nearly all actives have a fitted effect of over 65% in size
Target sequence (P08659 whole entry, looked up): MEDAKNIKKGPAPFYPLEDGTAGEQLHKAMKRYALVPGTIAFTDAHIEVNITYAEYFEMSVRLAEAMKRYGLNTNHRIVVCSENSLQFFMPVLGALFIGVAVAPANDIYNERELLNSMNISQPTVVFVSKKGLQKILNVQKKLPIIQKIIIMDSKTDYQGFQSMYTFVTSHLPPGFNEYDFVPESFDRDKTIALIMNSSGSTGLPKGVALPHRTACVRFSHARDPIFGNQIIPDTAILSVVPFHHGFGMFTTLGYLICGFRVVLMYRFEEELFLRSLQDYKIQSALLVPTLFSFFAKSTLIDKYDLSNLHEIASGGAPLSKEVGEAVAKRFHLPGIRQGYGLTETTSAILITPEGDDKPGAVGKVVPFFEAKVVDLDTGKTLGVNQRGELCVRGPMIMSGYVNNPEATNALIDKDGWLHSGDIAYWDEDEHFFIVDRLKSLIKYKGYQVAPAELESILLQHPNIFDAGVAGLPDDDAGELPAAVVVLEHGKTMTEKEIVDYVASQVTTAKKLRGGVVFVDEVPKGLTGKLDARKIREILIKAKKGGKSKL
A549 tox-2: counter-screen for Nrf2 inhibitors: cytotoxicity in A549 ARE cells; shares compounds with Nrf2 block; Potency, µM (top dose mostly 46.1 µM), usual class: inhibitors; A549 ARE-Fluc cells, cytotoxicity counterscreen; hit rate 2% among 1,400; AID 720523;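 also: cells exposed to compounds for 18 to 24 hours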
Nrf2 ARE inh: reduces Nrf2 ARE reporter signal in A549 cells; Potency, µM (top dose mostly 46.1 µM), most hits filed as inhibitors; shares compounds with Nrf2 block; A549 ARE-firefly luciferase reporter, luminescence; hit rate 74% among 1,400; also: nearly all actives have a fitted effect of over 65% in size
A number is an active result; [ ] = remark or other dose. Unless noted, calls follow the shape of the dose curve; as a rule, active = well fitted curve in the direction sought with a large enough effect; inconclusive = small, poorly fitted or top-dose-only effect, or another doubt; inactive = no such curve, though single readings can be large; an effect the other way counts as inactive or inconclusive.

How did CC(=O)c1cccc(NC(=O)CSc2ccc(-c3sc(C)nc3C)nn2)c1 do in these assays?
A549 tox-1: inactive; CCT chaperon mod: inactive; Nrf2 ARE act: inactive; Nrf2 block: inactive; TCR activator: inactive; AT treatment: inactive

What do the screens show for `Cc1c2cnn(CC(=O)N3CCN(c4ccc(F)cc4)CC3)c(=O)c2c(C)n1Cc1ccc(F)cc1`?
A549 tox-1: inactive; Nrf2 ARE act: inactive; Nrf2 block: inconclusive

How did COc1cccc(CNC(=O)c2ccc3nc(CCc4ccccc4)oc3c2)c1OC do in these assays?
A549 tox-1: inactive; Nrf2 ARE act: inactive

What do the screens show for `O=C(Nc1ccc2oc(=O)ccc2c1)c1ccc(-c2ccc(Cl)cc2)o1`?
A549 tox-1: inactive; CCT chaperon mod: inactive; Nrf2 ARE act: inactive; Nrf2 block: inactive; TCR activator: inactive; AT treatment: inactive

How did COc1ccccc1CNC(=O)CN(C)S(=O)(=O)c1cccc2cccnc12 do in these assays?
A549 tox-1: inactive; CCT chaperon mod: inactive; Nrf2 ARE act: inactive; Nrf2 block: inactive; TCR activator: inactive; AT treatment: inactive

How did CCCCOc1cccc(C2c3c(-c4cc(C)ccc4O)n[nH]c3C(=O)N2CCOC)c1 (stereo not given) do in these assays?
A549 tox-1: inactive; Nrf2 ARE act: inactive; Nrf2 block: inactive

Results for CC(=O)OCC(=O)[C@@]1(O)CC[C@H]2[C@@H]3CCC4=CC(=O)C=C[C@]4(C)[C@@]3(Cl)[C@@H](Cl)C[C@@]21C ?
A549 tox-1: inconclusive; CCT chaperon mod: inactive; Nrf2 ARE act: inactive; Nrf2 block: 8.2µM; TCR activator: inactive; AT treatment: inactive; FLuc counter 3: inactive; A549 tox-2: inactive; Nrf2 ARE inh: 1.3µM

How did Cc1ccc(NC(=O)CCCn2c(=O)c3cccn3c3cccnc32)c(Cl)c1 do in these assays?
A549 tox-1: inactive; Nrf2 ARE act: inactive; Nrf2 block: inactive

Results for O=C(Nc1nc(-c2cccs2)cs1)c1ccc(S(=O)(=O)N2CCCC2)cc1 ?
A549 tox-1: inconclusive; CCT chaperon mod: inactive; Nrf2 ARE act: inactive; Nrf2 block: 9.2µM; TCR activator: inactive; AT treatment: inactive; FLuc counter 3: inactive; A549 tox-2: inactive; Nrf2 ARE inh: inconclusive

What do the screens show for `Cc1cccc(Nc2nc(-c3c(C)nc4ccccn34)cs2)c1`?
A549 tox-1: inactive; CCT chaperon mod: inactive; Nrf2 ARE act: inactive; Nrf2 block: 9.2µM; TCR activator: inactive; AT treatment: inactive; FLuc counter 3: inactive; A549 tox-2: inactive; Nrf2 ARE inh: 6.5µM

Results for c1cc2[nH]snc2c2nc(C3CC3)nc12 ?
A549 tox-1: inactive; CCT chaperon mod: inactive; Nrf2 ARE act: inactive; Nrf2 block: 7.31µM; TCR activator: inactive; AT treatment: inactive; FLuc counter 3: inconclusive; A549 tox-2: inactive; Nrf2 ARE inh: 13µM

What do the screens show for `COc1ccc(-c2cc3c(=O)n(CC(=O)Nc4ccccc4C(F)(F)F)ccn3n2)cc1OC`?
A549 tox-1: inactive; Nrf2 ARE act: inactive

Results for COc1ccc(CC(=O)Nc2cc(S(=O)(=O)N3CCCCC3)ccc2C)cc1OC ?
A549 tox-1: inconclusive; CCT chaperon mod: inactive; Nrf2 ARE act: inactive; Nrf2 block: 4.1µM; TCR activator: inactive; AT treatment: inactive; FLuc counter 3: inactive; A549 tox-2: inactive; Nrf2 ARE inh: 7.3µM

What do the screens show for `Cc1noc(C)c1-c1ccc2ncnc(NCc3cccc(Cl)c3)c2c1`?
A549 tox-1: inactive; Nrf2 block: inconclusive

What do the screens show for `Cc1ccccc1/C=C/c1cc[n+](C)cc1`?
A549 tox-1: inactive; CCT chaperon mod: inactive; Nrf2 ARE act: inactive; Nrf2 block: 1.3µM; TCR activator: inactive; AT treatment: inactive; FLuc counter 3: inactive; A549 tox-2: inactive; Nrf2 ARE inh: 23µM

How did Cc1ccc(OCC(=O)NCCCNC(=O)c2cccnc2)cc1 do in these assays?
A549 tox-1: inactive; CCT chaperon mod: inactive; Nrf2 ARE act: inactive; Nrf2 block: 1.8µM; TCR activator: inactive; AT treatment: inactive; FLuc counter 3: inactive; A549 tox-2: inactive; Nrf2 ARE inh: inactive

Results for COc1ccc(N(C(C)C(=O)N2CCC(Cc3ccccc3)CC2)S(C)(=O)=O)cc1 (stereo not given) ?
A549 tox-1: inactive; CCT chaperon mod: inactive; Nrf2 ARE act: inactive; Nrf2 block: 6.5µM; TCR activator: inactive; AT treatment: inactive; FLuc counter 3: inactive; A549 tox-2: inactive; Nrf2 ARE inh: 18µM

Results for O=C(COc1cccc(Br)c1)Nc1ccc(Cl)c(S(=O)(=O)N2CCOCC2)c1 ?
A549 tox-1: inactive; CCT chaperon mod: inactive; Nrf2 ARE act: inactive; Nrf2 block: inconclusive; TCR activator: inactive; AT treatment: inactive

What do the screens show for `Nc1nc(Cl)cc(N2CCC(c3cc(-c4ccc(Cl)cc4)n[nH]3)CC2)n1`?
A549 tox-1: inconclusive; CCT chaperon mod: inactive; Nrf2 ARE act: inactive; Nrf2 block: 8.2µM; TCR activator: inactive; AT treatment: inactive; FLuc counter 3: inactive; A549 tox-2: inactive; Nrf2 ARE inh: 18.4µM

What do the screens show for `CCc1nn(CC(=O)N2CCN(c3cccc(C)c3C)CC2)c(=O)c2cc3sccc3n12`?
A549 tox-1: inactive; Nrf2 ARE act: inactive; Nrf2 block: inactive

How did CC(=O)C1(C)CCC2C3C=C(C)C4=CC(=O)CCC4(C)C3CCC21C (stereo not given) do in these assays?
A549 tox-1: inactive; CCT chaperon mod: inactive; Nrf2 ARE act: inactive; Nrf2 block: inconclusive; TCR activator: inactive

Assay outcomes: PubChem, National Center for Advancing Translational Sciences (NCATS)
